Assay results taken from PubChem BioAssay.
Results filed as inconclusive are left out. The source made the active and inactive calls. Unless noted, cut-off not given; nearly all actives show AC50 up to about 26 µM.

Assays:
[1] = growth inhibition of DIPG glioma cells, dose response, cell-based, SU-DIPG-XVII, MIPE5.0, CellTiter-Glo, qHTS (AID 1347060); conditions: SU-DIPG-XVII viability, CellTiter-Glo ATP luminescence;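 on AC50: cells exposed to compound for 48 hours before viability readout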
[2] = viability loss in pontine glioma line – cell-based, SU-DIPG-XXV, MIPE5.0, CellTiter-Glo, qHTS, dose response (AID 1347065); conditions: CellTiter-Glo ATP luminescence;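 further: cells exposed to compound for 48 hours before ATP readout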
[3] = SU-DIPG-XXV glioma cell viability, MIPE5.0 library, qHTS (AID 1347068; cut-off not given, nearly all actives have IC50 up to about 30 µM;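 on IC50: cells exposed to compound for 48 hours before viability readout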)
[4] = JHH-DIPG-1 glioma cell viability, MIPE5.0 library, CellTiter-Glo luminescence, qHTS (AID 1347067); conditions: JHH-DIPG-1 glioma viability, CellTiter-Glo ATP luminescence;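 further: cells exposed to compound for 48 hours before readout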
[5] = sensitizers of A549 cells to miR-34 induction, primary screen, imaging, A549 dox-inducible miR-34, nuclei and caspase counts (AID 1347080;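 active means compounds whose cell count with miR-34 switched on is under 0.7 times the count with it off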); conditions: A549 miR-34 inducible, Hoechst nuclei count, 48 h
[6] = survival rescue of mitochondrial mutant cells in low glucose, primary screen, MELAS cybrids, Rieske KO mouse fibroblasts, CellTiter-Glo (AID 1508586;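 active means mean z-score across replicates of 1.96 or higher in either the MELAS or the Rieske mutant cell line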;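 further: z relative to plate mean and SD of compound and empty wells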)
[7] = viability rescue of complex I mutant cybrids, primary screen, cell-based, galactose medium, ATP luminescence (AID 1645843;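 active means z-score of at least 1.8 in each of two replicates, scored against plate mean and spread of sample wells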;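 further: positive z means more ATP and so rescue of galactose-driven cybrid death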); conditions: complex I mutant cybrid cells, 72 h, stronger effect = higher value
[8] = stronger effect = lower value, cell number ratio, induced over uninduced
[9] = measured here: relative caspase fold change +Dox/-Dox
[10] = measured here: total cells with miR-34 induction, stronger effect = lower value
[11] = measured here: total cells without miR-34 induction

CCCOc1ccn2c(C(C)=O)cc(-c3ccccc3S(C)(=O)=O)c2c1
outcome [1]: inactive | outcome [2]: inactive | outcome [3]: inactive

O=C(O)CCNc1cc(N2CCc3ccccc3CC2)nc(-c2cccnc2)n1
outcome [1]: inactive | outcome [4]: inactive | outcome [3]: inactive

CCCOc1ccc(CCc2nc3cc(-c4c(C)noc4C)ccc3n2CCN2CCOCC2)cc1
outcome [1]: inactive | AC50 [4]: 20.9 µM (active) | outcome [3]: inactive

C=CC(=O)N1CC(N2CCN(C(=O)CNc3cc(C4(C)CC4)c(Cl)cc3O)CC2)C1
outcome [1]: inactive | outcome [2]: inactive | outcome [3]: inactive

C=CC(=O)Nc1cccc(Nc2nc(Nc3ccc(Oc4ccnc(C(=O)NC)c4)cc3)ncc2F)c1
AC50 [1]: 10.5 µM (active) | AC50 [2]: 7.42 µM (active) | AC50 [4]: 14.8 µM (active) | IC50 [3]: 13.2 µM (active) | fold change [5, 8]: 0.924 (inactive) | fold change [5, 9]: 0.336 | cell count [5, 10]: 4090 | cell count [5, 11]: 4430 | z-score ([6]; MELAS cybrid survival, CellTiter-Glo 48 h, stronger effect = higher value): 1.34 (inactive) | z-score ([6]; Rieske KO mouse fibroblast survival, CellTiter-Glo 72 h): 1.7

Cc1nc2cccc(N)c2c(=O)n1C1CCC(=O)NC1=O (stereo not drawn)
outcome [1]: inactive | outcome [4]: inactive | outcome [3]: inactive

Cc1c(O)cccc1C(=O)NC(CSc1ccccc1)C(O)CN1CC2CCCCC2CC1C(=O)NC(C)(C)C (stereo not drawn)
AC50 [1]: 20.9 µM (active) | AC50 [2]: 20.9 µM (active) | IC50 [3]: 18.6 µM (active) | fold change [5, 8]: 1.31 (inactive) | fold change [5, 9]: 0.935 | cell count [5, 10]: 2190 | cell count [5, 11]: 1680 | z-score [7]: -1.88 (inactive)
